Assay results taken from PubChem BioAssay (NCI).
Compounds without any hit were thinned out: in the full panel of roughly 83,000, 20% have a hit.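 48-hour exposure, single concentration, 96-well plates; percent growth endpoint where 0 means no net growth. Active: below 10.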 A number with no mark means an inactive call. Active and inactive are the calls of the source.

How the values were obtained:
Test in all cases: NCI-60 one-dose screen, 48 h (100 = growth as untreated, 0 = no growth, -100 = all killed)
Conditions in all cases: 10 µM unless noted
DU-145 prostate = tested on: DU-145 prostate
K-562 leukemia = tested on: K-562 leukemia
MALME-3M melanoma = tested on: MALME-3M melanoma
MDA-MB-231 breast = tested on: MDA-MB-231 breast
RXF 393 renal = tested on: RXF 393 renal
SF-268 CNS = tested on: SF-268 CNS
SF-295 CNS = tested on: SF-295 CNS
SF-539 CNS = tested on: SF-539 CNS
UACC-257 melanoma = tested on: UACC-257 melanoma
M14 melanoma = tested on: M14 melanoma
HCT-15 colon = tested on: HCT-15 colon
SNB-75 CNS = tested on: SNB-75 CNS
SNB-19 CNS = tested on: SNB-19 CNS
U251 CNS = tested on: U251 CNS
PC-3 prostate = tested on: PC-3 prostate
SK-MEL-5 melanoma = tested on: SK-MEL-5 melanoma
UACC-62 melanoma = tested on: UACC-62 melanoma
LOX IMVI melanoma = tested on: LOX IMVI melanoma
SK-MEL-28 melanoma = tested on: SK-MEL-28 melanoma
HT29 colon = tested on: HT29 colon

C#Cc1cccc(NC(=O)c2ccc(NC(=O)C=C)cc2)c1
growth (DU-145 prostate): 58.9% [8.25 µM]
growth (K-562 leukemia): 71% [8.25 µM]
growth (MALME-3M melanoma): 85.2% [8.25 µM]
growth (MDA-MB-231 breast): 90% [8.25 µM]
growth (RXF 393 renal): 58.7% [8.25 µM]
growth (SF-268 CNS): 79.3% [8.25 µM]
growth (SF-295 CNS): 102% [8.25 µM]
growth (SF-539 CNS): 75.6% [8.25 µM]
growth (UACC-257 melanoma): 69.9% [8.25 µM]
growth (M14 melanoma): 86.3% [8.25 µM]
growth (HCT-15 colon): 60.9% [8.25 µM]
growth (SNB-75 CNS): 39.4% [8.25 µM]
growth (SNB-19 CNS): 84.5% [8.25 µM]
growth (U251 CNS): 80.6% [8.25 µM]
growth (PC-3 prostate): 67.7% [8.25 µM]
growth (SK-MEL-5 melanoma): 97.7% [8.25 µM]
growth (UACC-62 melanoma): 73.9% [8.25 µM]
growth (LOX IMVI melanoma): 79.6% [8.25 µM]
growth (SK-MEL-28 melanoma): 98.2% [8.25 µM]

NS(=O)(=O)c1ccc(N=Nc2ccc(-c3nn4cc(-c5ccccc5)nc4s3)cc2)cc1
growth (DU-145 prostate): 108%
growth (K-562 leukemia): 93.5%
growth (MALME-3M melanoma): 105%
growth (MDA-MB-231 breast): 107%
growth (RXF 393 renal): 111%
growth (SF-268 CNS): 101%
growth (SF-295 CNS): 96.5%
growth (SF-539 CNS): 97.6%
growth (UACC-257 melanoma): 99.8%
growth (M14 melanoma): 96.6%
growth (HCT-15 colon): 99.2%
growth (SNB-75 CNS): 86.1%
growth (SNB-19 CNS): 108%
growth (U251 CNS): 99.7%
growth (PC-3 prostate): 94%
growth (SK-MEL-5 melanoma): 101%
growth (UACC-62 melanoma): 101%
growth (LOX IMVI melanoma): 96.9%
growth (SK-MEL-28 melanoma): 105%

COc1ccc(-c2nn(C(=O)c3cc(OC)c(OC)c(OC)c3)c3cc(N)ccc23)cc1
growth (DU-145 prostate): 10.1%
growth (K-562 leukemia): 8.96% (active)
growth (MALME-3M melanoma): 68.2%
growth (MDA-MB-231 breast): 29.9%
growth (RXF 393 renal): 14.6%
growth (SF-268 CNS): 27.4%
growth (SF-295 CNS): 7.45% (active)
growth (SF-539 CNS): -24% (active)
growth (UACC-257 melanoma): 86.4%
growth (M14 melanoma): 24.4%
growth (HCT-15 colon): 4.67% (active)
growth (SNB-75 CNS): 39.6%
growth (SNB-19 CNS): 34%
growth (U251 CNS): 12.3%
growth (PC-3 prostate): 25.8%
growth (SK-MEL-5 melanoma): -15.8% (active)
growth (UACC-62 melanoma): 42.5%
growth (LOX IMVI melanoma): 26.3%
growth (SK-MEL-28 melanoma): 45.1%

O=C(O)CCC(=O)Nc1nnc(-c2ccccc2)s1
growth (DU-145 prostate): 105%
growth (K-562 leukemia): 91.7%
growth (MALME-3M melanoma): 114%
growth (MDA-MB-231 breast): 108%
growth (RXF 393 renal): 120%
growth (SF-268 CNS): 96.4%
growth (SF-295 CNS): 96.9%
growth (SF-539 CNS): 102%
growth (UACC-257 melanoma): 104%
growth (M14 melanoma): 102%
growth (HCT-15 colon): 93.7%
growth (SNB-75 CNS): 87.8%
growth (SNB-19 CNS): 105%
growth (PC-3 prostate): 94.8%
growth (SK-MEL-5 melanoma): 103%
growth (UACC-62 melanoma): 97.8%
growth (LOX IMVI melanoma): 99.5%
growth (SK-MEL-28 melanoma): 107%

Cc1nc2cnc(N)c(C#Cc3cncc(C(=O)Nc4ccc(CN5CCN(C)CC5)c(C(F)(F)F)c4)c3)c2nc1C
growth (DU-145 prostate): 8.22% (active)
growth (K-562 leukemia): 7.33% (active)
growth (MALME-3M melanoma): -40.5% (active)
growth (MDA-MB-231 breast): -12.3% (active)
growth (RXF 393 renal): -68.3% (active)
growth (SF-268 CNS): 8% (active)
growth (SF-295 CNS): 36%
growth (SF-539 CNS): -23.3% (active)
growth (UACC-257 melanoma): -25.8% (active)
growth (M14 melanoma): -55.6% (active)
growth (HCT-15 colon): 2.84% (active)
growth (SNB-75 CNS): -5.44% (active)
growth (SNB-19 CNS): 48.2%
growth (U251 CNS): 42.1%
growth (PC-3 prostate): 29%
growth (SK-MEL-5 melanoma): 26.6%
growth (UACC-62 melanoma): -19.7% (active)
growth (LOX IMVI melanoma): -88.8% (active)
growth (SK-MEL-28 melanoma): -26.8% (active)

Cc1nn(-c2ccccc2)c(-n2ccnc2)c1/C=N/Nc1nc(-c2ccc(F)cc2)cs1
growth (DU-145 prostate): 87.5%
growth (K-562 leukemia): 38.8%
growth (MALME-3M melanoma): 83.2%
growth (MDA-MB-231 breast): 79.6%
growth (RXF 393 renal): 88.5%
growth (SF-268 CNS): 76.9%
growth (SF-295 CNS): 77.3%
growth (SF-539 CNS): 87.6%
growth (UACC-257 melanoma): 75.6%
growth (M14 melanoma): 79.7%
growth (HCT-15 colon): 76.8%
growth (SNB-75 CNS): 73.7%
growth (SNB-19 CNS): 87.1%
growth (U251 CNS): 74.4%
growth (PC-3 prostate): 65.5%
growth (SK-MEL-5 melanoma): 31.4%
growth (UACC-62 melanoma): 74.9%
growth (SK-MEL-28 melanoma): 97.6%

O=C(/C=C/c1sc(Cl)nc1Cl)c1ccc(Br)cc1
growth (DU-145 prostate): 98.6%
growth (K-562 leukemia): 9.52% (active)
growth (MALME-3M melanoma): 83.6%
growth (MDA-MB-231 breast): 90.4%
growth (RXF 393 renal): 85.5%
growth (SF-268 CNS): 94.1%
growth (SF-295 CNS): 95.9%
growth (SF-539 CNS): 71.1%
growth (UACC-257 melanoma): 98.3%
growth (M14 melanoma): 67.8%
growth (HCT-15 colon): 32.4%
growth (HT29 colon): 91.2%
growth (SNB-19 CNS): 90.6%
growth (PC-3 prostate): 95.5%
growth (SK-MEL-5 melanoma): 89.2%
growth (UACC-62 melanoma): 95.3%
growth (LOX IMVI melanoma): 5.31% (active)
growth (SK-MEL-28 melanoma): 100%

CCOC(=O)/C=C1\S/C(=N\Nc2ccc([N+](=O)[O-])cc2[N+](=O)[O-])N(Cc2ccccc2)C1=O
growth (DU-145 prostate): 81.4%
growth (K-562 leukemia): 54.7%
growth (MALME-3M melanoma): 93.1%
growth (MDA-MB-231 breast): 84.9%
growth (RXF 393 renal): 78%
growth (SF-268 CNS): 89.7%
growth (SF-295 CNS): 95.1%
growth (SF-539 CNS): 99.6%
growth (UACC-257 melanoma): 90.1%
growth (M14 melanoma): 100%
growth (HCT-15 colon): 35.8%
growth (SNB-75 CNS): 55.7%
growth (SNB-19 CNS): 82.9%
growth (U251 CNS): 71.7%
growth (PC-3 prostate): 64.5%
growth (SK-MEL-5 melanoma): 96.8%
growth (UACC-62 melanoma): 74.1%
growth (LOX IMVI melanoma): 86%
growth (SK-MEL-28 melanoma): 98.6%

CCc1ccc(Oc2c(-c3ccc(OCCc4cccc(C(F)(F)F)c4)cc3O)n[nH]c2C(F)(F)F)cc1
growth (DU-145 prostate): 25.6%
growth (K-562 leukemia): 7.94% (active)
growth (MALME-3M melanoma): 48.8%
growth (MDA-MB-231 breast): 50.2%
growth (RXF 393 renal): 80.7%
growth (SF-268 CNS): 47.7%
growth (SF-295 CNS): 87.6%
growth (SF-539 CNS): 74%
growth (UACC-257 melanoma): 56.6%
growth (M14 melanoma): 59.1%
growth (HCT-15 colon): 23.8%
growth (SNB-75 CNS): 63.3%
growth (SNB-19 CNS): 39.8%
growth (U251 CNS): 12.1%
growth (PC-3 prostate): 46.1%
growth (SK-MEL-5 melanoma): 42%
growth (UACC-62 melanoma): 18.6%
growth (LOX IMVI melanoma): 17.6%
growth (SK-MEL-28 melanoma): 44.3%

O=C(N/N=C/[C@H](O)[C@@H](O)[C@@H](O)[C@H](O)CO)c1ccc(NC(=O)c2cccnc2)cc1
growth (DU-145 prostate): 119%
growth (K-562 leukemia): 110%
growth (MALME-3M melanoma): 108%
growth (MDA-MB-231 breast): 100%
growth (RXF 393 renal): 121%
growth (SF-268 CNS): 103%
growth (SF-295 CNS): 102%
growth (SF-539 CNS): 106%
growth (UACC-257 melanoma): 102%
growth (M14 melanoma): 114%
growth (HCT-15 colon): 105%
growth (SNB-75 CNS): 92.6%
growth (SNB-19 CNS): 97.4%
growth (PC-3 prostate): 102%
growth (SK-MEL-5 melanoma): 104%
growth (UACC-62 melanoma): 95.5%
growth (LOX IMVI melanoma): 104%
growth (SK-MEL-28 melanoma): 111%

O=S(=O)(Nc1ccc(-c2nc(-c3cccc(OCCN4CCOCC4)c3)c(-c3ccnc(Br)c3)[nH]2)cc1)c1ccccc1
growth (DU-145 prostate): 59.5%
growth (K-562 leukemia): 3.42% (active)
growth (MALME-3M melanoma): 44%
growth (MDA-MB-231 breast): 36.8%
growth (RXF 393 renal): -15.1% (active)
growth (SF-268 CNS): 41.3%
growth (SF-295 CNS): 2.79% (active)
growth (SF-539 CNS): 38.1%
growth (UACC-257 melanoma): 53.1%
growth (M14 melanoma): 36.8%
growth (HCT-15 colon): 8.1% (active)
growth (SNB-75 CNS): 6.55% (active)
growth (SNB-19 CNS): 48.2%
growth (PC-3 prostate): 15.9%
growth (SK-MEL-5 melanoma): 37.5%
growth (UACC-62 melanoma): 28.7%
growth (LOX IMVI melanoma): 3.47% (active)
growth (SK-MEL-28 melanoma): 38.7%

CCN(CC)CCCNc1nc2ccccc2c2c(=O)c3cc(Cl)ccc3sc12
growth (DU-145 prostate): 54.4%
growth (K-562 leukemia): -44.2% (active)
growth (MALME-3M melanoma): 84.6%
growth (MDA-MB-231 breast): -9.32% (active)
growth (RXF 393 renal): 76%
growth (SF-268 CNS): 55.6%
growth (SF-295 CNS): 104%
growth (SF-539 CNS): 58.3%
growth (UACC-257 melanoma): 102%
growth (M14 melanoma): 1.36% (active)
growth (HCT-15 colon): 36.2%
growth (SNB-75 CNS): 68.3%
growth (SNB-19 CNS): 79.6%
growth (U251 CNS): 41.5%
growth (PC-3 prostate): 54.7%
growth (SK-MEL-5 melanoma): 92.7%
growth (UACC-62 melanoma): 73.8%
growth (LOX IMVI melanoma): -81.2% (active)
growth (SK-MEL-28 melanoma): 84.3%

COc1ccc(-c2cc(-c3cc(OC)c(OC)c(OC)c3)nc(N3CCOCC3)c2C#N)cc1
growth (DU-145 prostate): 93.5%
growth (K-562 leukemia): 47.5%
growth (MALME-3M melanoma): 126%
growth (MDA-MB-231 breast): 75.3%
growth (RXF 393 renal): 52.9%
growth (SF-268 CNS): 83.4%
growth (SF-295 CNS): 69.5%
growth (SF-539 CNS): 76.6%
growth (UACC-257 melanoma): 74.2%
growth (M14 melanoma): 90.3%
growth (HCT-15 colon): 66.6%
growth (SNB-75 CNS): 72.3%
growth (SNB-19 CNS): 86.7%
growth (U251 CNS): 64.5%
growth (PC-3 prostate): 62.7%
growth (SK-MEL-5 melanoma): 75.3%
growth (UACC-62 melanoma): 57.5%
growth (LOX IMVI melanoma): 74.7%
growth (SK-MEL-28 melanoma): 56.8%
